High-throughput results as filed in PubChem.
The list is not random: actives were taken first. Their share in the collection is about 28%.
CYP2C9 act – CYP2C9 (human) activation. recombinant CYP2C9, luciferin-H conversion, luminescence; stronger effect = higher value; factor 1 = untreated enzyme, 0 = blocked. activation factor at 5 µM. hit rate 1.4% among 96,000. P11712;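 active = activation factor of 2 or more for CYP2C9 at a 5 µM dose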
Target sequence (P11712 whole entry, looked up): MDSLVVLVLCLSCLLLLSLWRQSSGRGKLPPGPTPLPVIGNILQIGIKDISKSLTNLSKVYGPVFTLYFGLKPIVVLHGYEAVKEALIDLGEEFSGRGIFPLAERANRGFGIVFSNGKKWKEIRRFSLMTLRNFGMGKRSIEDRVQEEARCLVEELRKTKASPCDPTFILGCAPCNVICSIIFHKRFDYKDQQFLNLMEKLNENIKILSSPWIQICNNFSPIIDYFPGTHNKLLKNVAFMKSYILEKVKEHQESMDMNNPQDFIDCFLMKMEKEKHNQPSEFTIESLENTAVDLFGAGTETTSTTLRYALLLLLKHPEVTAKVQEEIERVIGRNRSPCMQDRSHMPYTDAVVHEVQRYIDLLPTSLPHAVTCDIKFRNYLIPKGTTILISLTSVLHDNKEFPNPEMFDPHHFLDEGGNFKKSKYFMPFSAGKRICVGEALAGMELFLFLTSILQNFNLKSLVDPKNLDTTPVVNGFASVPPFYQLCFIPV
CYP2C19 act – increases human CYP2C19 enzyme activity | activation factor at 5 µM | recombinant CYP2C19, luciferin-H EGE luminescence; stronger effect = higher value; 0 = fully inhibited enzyme, 1 = untreated enzyme | P33261 | 96,000 tested, under 10 active;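 active = activation factor of at least 2 at 5 µM in the primary screen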
Mac1 fbg enh – CD11b/CD18-fibrinogen binding enhancement | K562 CD11b/CD18 adhesion to fibrinogen, ATPlite luminescence | activation, % at 10 µM | hit rate 0.07% among 93,000;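 active = 10 µM primary screen giving 50% or more activity, confirmed by 40% or more on retest at that dose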
CD11b adhes inh – CD11b/CD18-fibrinogen binding inhibition; hit rate 0.54% among 93,000; inhibition, % at 10 µM; AID 1497; P05107+P11215; K562 CD11b/CD18 adhesion to fibrinogen, ATPlite luminescence; Mn2+ added to activate the integrin;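 active = primary inhibition of 50% or more at 10 µM, then 40% or more on retest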
CYP2C19 inhib – blocks human cytochrome P450 2C19; P33261; CYP2C19 Supersomes, luciferin-H EGE luminescence, 30 min; inhibition, % at 5 µM; hit rate 21% among 96,000; AID 778;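 active = CYP2C19 inhibition above a set limit at 5 µM in the primary screen, cut at about 50% in these data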
CYP2C9 inhib – blocks human cytochrome P450 2C9; P11712; CYP2C9 Supersomes, luciferin-H conversion, luminescence; inhibition, % at 5 µM; hit rate 20% among 96,000;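 active = blocking of liver enzyme CYP2C9 beyond about 50% at 5 µM, limit read from the data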
Each line names hits and unclear results; the compound was inactive in the other large screens.

COC(=O)C1Sc2[nH]c(=O)sc2C(c2ccc(Cl)cc2)C1C(=O)OC (configuration not stated)	CYP2C19 inhib 75, CYP2C9 inhib 93
COc1ccc(CN2C(=O)c3cccnc3C2Nc2ccc(C)cc2)cc1 (configuration not stated)	CYP2C19 inhib 63, CYP2C9 inhib 63
CCCn1c(SCC(=O)NC2CCCC(C)C2C)n[nH]c1=O (configuration not stated)	none
NC(=O)c1ccccc1NS(=O)(=O)c1ccccc1	CYP2C9 act 2.3
CCC(C)NC(=O)C(Cc1ccccc1)n1cccc1 (configuration not stated)	CYP2C19 inhib 62, CYP2C9 inhib 60
COc1ccc(CCNC(=S)Nc2cc(C)ccc2C)cc1	CYP2C19 inhib 67.0, CYP2C9 inhib 53.8
O=CNC1CCCc2c1[nH]c1ccc(Cl)cc21 (configuration not stated)	CYP2C19 inhib 64.9, CYP2C9 inhib 99.0
CC(C)(C)c1ccc(OCc2nc(-c3ccccn3)no2)c(Br)c1	none
COC(=O)c1sccc1NC(=O)c1c(C)c(-c2cccc(Cl)c2)nc2ccccc12	none (no result: CYP2C9 act, CYP2C19 act, CYP2C19 inhib, CYP2C9 inhib)
N#Cc1cccc(-n2nnnc2-c2ccc3c(c2)OCO3)c1	CYP2C19 inhib 96.7
O=C(c1ccco1)c1cn[nH]c1-c1ccc(Cl)cc1O	CYP2C19 inhib 92, CYP2C9 inhib 51
CN1CCN(C(=S)NCCc2ccccc2)CC1	CYP2C19 inhib 63.8
CCOC(=O)c1nnn(-c2nonc2N)c1CNc1ccccc1	CYP2C9 inhib 53
CCN(CC)C(=O)COc1cccc2ccccc12	CYP2C9 act 3.7, CYP2C19 inhib 93.0
CC(C)(C)c1ccc(-c2nc3c(C#N)c(-c4ccc5c(c4)OCO5)ccn3n2)cc1	none
O=C(NCc1ccccn1)C1CC(c2ccc(Cl)c(Cl)c2)=NO1 (configuration not stated)	none
S=C(NCCC(c1ccccc1)c1ccccc1)Nc1ccccc1Cl	CYP2C19 inhib 55.4, CYP2C9 inhib 66.4 (no result: Mac1 fbg enh, CD11b adhes inh)
CC1CN(C2CCN(C(=O)c3ccccc3Cl)CC2)CC(C)O1 (configuration not stated)	none
COC(=O)Nc1ccc2ncn(C)c(=O)c2c1	none
CCOC(=O)Nc1sc2nc(C)cc(C)c2c1-n1cccc1	CYP2C9 inhib 66
O=C(NC1CC1)C1C2C3C4CC5C3C5C4C12 (configuration not stated)	none
Cc1cc(C)n2nc3nc(N4CCCCC4)nc(-c4ccco4)c3c2n1	none
Cc1c(C(=O)NCc2ccccc2Cl)oc2c1C(=O)CCC2	none
Cn1c(=O)c2ncn(CC(=O)Nc3cc(C(F)(F)F)ccc3N3CCOCC3)c2n(C)c1=O	CYP2C9 inhib 57
COc1ccc(S(=O)(=O)N2CCC(N3CCN(c4ccccc4)CC3)CC2)cc1	none (no result: Mac1 fbg enh, CD11b adhes inh)
CCOC(=O)N1CCN(C(=O)c2ccc(Cl)c(S(=O)(=O)Nc3ccccc3)c2)CC1	CYP2C9 inhib 79.7
COc1ccc(C2C(C(=O)NCc3cccnc3)c3ccccc3C(=O)N2C)cc1OC (configuration not stated)	CYP2C9 inhib 70
O=C(CSc1ccc(-c2ccco2)nn1)c1ccccc1	none (no result: CYP2C9 act, CYP2C19 act, CYP2C19 inhib, CYP2C9 inhib)
CC(C)(C)N(Cc1ccccc1)C(=O)CSc1nc2ccccc2c(=O)[nH]1	CYP2C19 inhib 65.9, CYP2C9 inhib 82.3
CCCCCCSc1nc(O)c(C2OC(=O)c3c2ccc(OC)c3OC)c(=O)n1CC (configuration not stated)	none
CCOc1ccc(Cl)cc1S(=O)(=O)N1CCCC1	CYP2C9 act 2.2, CYP2C19 inhib 53.4
CC1CCN(Cc2c(C#N)c3ccccc3n2C)CC1	CYP2C19 inhib 80.6
CC(C)CCNc1nnnc2c1sc1nc(N3CCOCC3)c3c(c12)CC(C)(C)SC3	CYP2C9 inhib 84.6
COc1ccc(Nc2oc(-c3ccc(Cl)cc3)nc2C#N)cc1	none (no result: Mac1 fbg enh, CD11b adhes inh)
COc1ccccc1N1CCN(C(=O)C2C3C=CC4(CN(Cc5ccccc5Cl)C(=O)C24)O3)CC1 (configuration not stated)	none
CCCn1c(NCc2cc(C)ccc2O)nc2ccccc21	CYP2C19 inhib 52.6
CCn1c2ccccc2c2cc(NC(=O)CSc3nnc(-c4cccc(C)c4)o3)ccc21	CYP2C19 inhib 63.4, CYP2C9 inhib 64.2
Cc1ccc(N2C(=O)CC(n3nc(C)cc3C)C2=O)cc1 (configuration not stated)	none
CN(C)c1ccc(-c2nnn(CC(=O)N3c4ccccc4CCc4ccccc43)n2)cc1	CYP2C19 inhib 71, CYP2C9 inhib 77
COc1ccc(CNc2oc(COc3ccc(Cl)cc3)nc2C#N)cc1	none
Cc1ccc(-c2cc(-c3ccc(C)o3)nc(N)c2C#N)cc1	none
Cc1ccc(S(=O)(=O)Nc2ccccc2C(N)=O)cc1	CYP2C9 act 2.1
Cc1cccc(-n2ncc3c(NCCCn4ccnc4)ncnc32)c1	CYP2C19 inhib 90.5, CYP2C9 inhib 91.4
COc1ccccc1NC(=O)c1csc2c1CCCC2	CYP2C9 act 2.4 (no result: Mac1 fbg enh, CD11b adhes inh)
O=C(O)CCCC(=O)Nc1ccccc1Br	none
O=C(NCC1CCCO1)c1onc(CSc2ccc(Cl)cc2)c1C(=O)O (configuration not stated)	CYP2C9 inhib 51.2 (no result: Mac1 fbg enh, CD11b adhes inh)
Cc1ccc(-c2noc(CNCCCN(C)C)n2)cc1	none
CCOC(=O)c1cccc(Nc2nc(C)cc(C)n2)c1	none
CCOC(=O)N1CCC(NC(=O)c2cccnc2SC)CC1	none
CN(C)c1nc(OCCNC(=O)Nc2ccccc2)nc(N(C)C)n1	CYP2C19 inhib 73.4
CCOC(=O)c1c(/N=C/N(C)C)sc(C(=O)OC)c1C	CYP2C19 inhib 78
CCOC(=O)C1=C(O)/C(=C/c2cc(OC)c(OC)c(OC)c2)N=C1C	none
Nc1cccc(C(=O)Nc2ccco2)c1	CYP2C19 inhib 98, CYP2C9 inhib 79
CN(CC(=O)N1CCc2ccccc21)S(=O)(=O)c1cccs1	CYP2C9 act 3, CYP2C19 inhib 89.1
COC(=O)c1c(NC(=O)CN2CCC3(O)CCCCC3C2c2ccc(OC)cc2OC)sc(C)c1C (configuration not stated)	none (no result: CYP2C9 act, CYP2C19 act, CYP2C19 inhib, CYP2C9 inhib)
O=C(c1cnccn1)N1CCN(S(=O)(=O)c2ccc3ccccc3c2)CC1	CYP2C19 inhib 94.6
ClC(Br)=C(n1cnc2ccccc21)n1cnc2ccccc21	CYP2C19 inhib 75, CYP2C9 inhib 88
